Reference: PubChem BioAssay (EPA / NIEHS)
Where “and” joins values, the source holds several entries; their conditions need not be identical. Identical values can stand only once. Inconclusive results are not listed. The source holds several records for some structures; these can differ, active in one and inactive in another. Calls of active or inactive are those of the source. The calls were made as follows: active = hit-call score of the fitted dose curve at least 0.9, where 1 is the maximum; inconclusive = response in the unintended direction; inactive = score below 0.9.

Tests used:
[1] = Tanguay_ZF_120hpf_ActivityScore_legacy: (Legacy) Oregon State University Tanguay Lab 120 Hour Post-fertilization zebrafish Assay Score for Activity (AID 2283742);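 as to AC50: dechorionated Tropical 5D wild-type zebrafish embryos held singly per well; static exposure from 6 hpf until 120 hpf at 28 °C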
In short: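 In this whole-embryo screen, dechorionated zebrafish were exposed from 6 hpf until 120 hpf at 28C under a 0.64% DMSO vehicle. Developmental malformations and death were recorded by brightfield microscopy as binary endpoints.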

[2] = target: Luciferin 4-monooxygenase (Photinus pyralis) (UniProt P08659); test: CCTE_Simmons_QuantiLum_inhib_2: CCTE's Firefly Luciferase Inhibition Assay, Simmons Lab (AID 2283767);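 as to AC50: potency for inhibitors that lower luciferase luminescence relative to DMSO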
In short: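 Eight test concentrations, 5 nM up to 87.5 uM final, preincubated 30min at 37C in the dark with purified luciferase (0.5% DMSO final). Detection reagent (150uM D-luciferin, 147uM dATP, 75uM CoA, pH 7.8) injected per well before kinetic luminescence read; three replicates.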

[3] = ACEA_AR_agonist_AUC_viability: ACEA Biosciences xCELLigence Real-Time Cell Analysis on Androgen Receptor Agonism for Viability (AID 2283775);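 as to AC50: viability read 80 hours after compound addition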
In short: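 22Rv1 cells; impedance growth kinetics; 8-pt 1:4 dilutions from 100 uM top final, ≤0.5% DMSO; n = 2; 80 h read; AUC viability, loss-of-signal vs DMSO.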

[4] = ACEA_AR_antagonist_AUC_viability: ACEA Biosciences xCELLigence Real-Time Cell Analysis on Androgen Receptor Antagonism for Viability (AID 2283776);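 also: area under impedance growth curve at 80 h after dosing as viability; hits lower the growth signal relative to DMSO meaning cytotoxicity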
In short: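 22Rv1 human prostate cancer cells were seeded on electrode plates, monitored overnight, then exposed to eight 1:4 dilutions from 100 uM final. Impedance-based growth kinetics at 80 h gave an AUC viability endpoint normalized to DMSO.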

[5] = ACEA_ER_AUC_viability: ACEA Biosciences xCELLigence Real-Time Cell Analysis on Estrogen Receptor Agonism for Viability (AID 2283782);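 also: hit means loss of impedance signal meaning reduced cell growth or viability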
In short: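 Continuous-exposure impedance cell analysis uses T-47D cells in charcoal-stripped serum, eight 1:4 dilutions topping at 100 uM final, biological duplicate. Area under the growth curve at 80 h is fitted against DMSO baseline.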

AR (gene 367) = AR (gene 367) (UniProt P10275); test: ACEA_AR_agonist_80hr: ACEA Biosciences xCELLigence Real-Time Cell Analysis on Androgen Receptor Agonism for Proliferation (AID 2283783);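 also: hits increase impedance growth signal above DMSO baseline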
In short: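 Real-time cell-growth kinetics were recorded by electrode impedance in 22Rv1 cells exposed to test chemicals up to 100 uM final; the 80 h timepoint served as the readout, fitted upward relative to DMSO controls, in biological duplicate.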

[6] = ArunA_NOG_NucleusCount: ArunA Biomedical's Neurite Outgrowth (NOG) Assay for Nucleus Count (AID 2283756)
In short: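 Viable neuron count, from Hoechst nuclei passing size and intensity gates, imaged at 20x on differentiated H9-derived human neurons. Exposure lasted 48 h from seeding; activity was scored relative to DMSO.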

[7] = ArunA_NOG_NeuriteLength: ArunA Biomedical's Neurite Outgrowth (NOG) Assay for Neurite Length (AID 2283757)
In short: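 Total neurite length per neuron, from traced βIII-tubulin-labelled processes longer than 10 um on viable Hoechst-gated cells, was scored as decrease from DMSO. Cells were hESC (H9)-derived neurons given 48 h chemical exposure immediately after seeding.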

[8] = ArunA_NOG_NeuritesPerNeuron: ArunA Biomedical's Neurite Outgrowth (NOG) Assay for Neurites Per Neuron (AID 2283758)
In short: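 Differentiated human H9-derived neurons exposed to chemicals for 48 h from seeding, then stained with Hoechst and βIII-tubulin/DyLight 488. Automated imaging counted neurites (processes >10 um) per valid neuron; loss of signal versus DMSO scored.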

[9] = ArunA_NOG_BranchPointsPerNeurite: ArunA Biomedical's Neurite Outgrowth (NOG) Assay for Branch Points Per Neurite (AID 2283759)
In short: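 Automated image analysis traced neurites (processes >10 um) from valid cell bodies after Hoechst and βIII-tubulin staining. hNN cells from H9 embryonic stem cells, 48 h exposure. Fitted bidirectionally against DMSO.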

[10] = tested on: Thyroperoxidase (TPO), gene 445522; test: CCTE_Simmons_GUA_TPO: CCTE's Guaiacol Assay for Thyroperoxidase (TPO) Inhibition, Simmons Lab (AID 2283750)
In short: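 Porcine thyroid microsomes (25 ug) in 200mM potassium phosphate, preincubated 30 s at 37C with compound (8 concentrations, 5 nM–87.5 uM) and 35mM guaiacol; 1mM H2O2 starts reaction. Absorbance change at 450nm over first 80 s; loss of signal versus DMSO, three replicates.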

[11] = ATG_M_06_XSP2: Attagene TRANS-FACTORIAL Multi-Species (XSP2) HepG2 Assay for M06 Transcription Factor (Internal Marker) (AID 2283811);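 also: internal background marker reporter mRNA measured by RT-PCR and capillary electrophoresis; hits are increases in signal above the DMSO baseline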
In short: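 Cells of the human liver line HepG2 carried transfected reporter transcription units and were treated for 24 h. Induced reporter transcripts were detected by fluorescence after RT-PCR and capillary electrophoresis, with activity fitted in the gain direction against DMSO.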

[12] = tested on: turtle Estrogen Receptor (ERa), gene 101933533; test: ATG_trERa_XSP2: Attagene TRANS-FACTORIAL Multi-Species (XSP2) HepG2 Assay for turtle Estrogen Receptor (ERa) (AID 2283812);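 also: actives raise reporter signal above DMSO so AC50 reflects agonist activity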
In short: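 Readout is reporter mRNA quantified by RT-PCR with capillary electrophoresis after 24 h compound exposure, increase relative to DMSO. Uses transiently transfected human HepG2 liver cells carrying a chimeric turtle ERa-Gal4 receptor driving GAL4-UAS reporters.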

[13] = target: Estrogen receptor beta (Homo sapiens) (UniProt Q92731); test: ATG_hERb_XSP2: Attagene TRANS-FACTORIAL Multi-Species (XSP2) HepG2 Assay for human Estrogen Receptor (ERb) (AID 2283813);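 also: actives raise reporter mRNA above DMSO so AC50 reflects agonist induction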
In short: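 Transient TRANS reporter system in HepG2: after 24 h of chemical, RNA is reverse-transcribed, reporter cDNA amplified, FAM-labelled and sized by capillary electrophoresis. Induction of the human ERb-Gal4 reporter is measured relative to DMSO.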

[14] = target: GAL4 Transcription Factor (Internal Marker), GAL4 (gene 855828) (UniProt P04386); test: ATG_GAL4_XSP2: Attagene TRANS-FACTORIAL Multi-Species (XSP2) HepG2 Assay for GAL4 Transcription Factor (Internal Marker) (AID 2283814);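 also: GAL4 reporter mRNA background control in MRTU transfected cells not a receptor target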
In short: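 Background-control readout: gain-of-signal fitted against DMSO. After 24 h exposure of transfected HepG2 (MRTU, GAL4-UAS reporters; 3 nM 6-alpha-fluorotestosterone, 1.5 nM norgestrel present), transcripts quantified by RT-PCR and capillary electrophoresis fluorescence.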

[15] = tested on: turtle Androgen Receptor (AR), gene 101947425; test: ATG_trAR_XSP2: Attagene TRANS-FACTORIAL Multi-Species (XSP2) HepG2 Assay for turtle Androgen Receptor (AR) (AID 2283815)
In short: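 Reporter transcripts were quantified via RT-PCR and capillary electrophoresis and fitted upward against DMSO. Transiently transfected human HepG2 cells carrying NR-Gal4 chimeras were exposed 24 h, with 3 nM 6-alpha-fluorotestosterone plus 1.5 nM norgestrel added.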

[16] = target: zebrafish Estrogen Receptor (ER1), esr1 (gene 259252) (UniProt P57717); test: ATG_zfER1_XSP2: Attagene TRANS-FACTORIAL Multi-Species (XSP2) HepG2 Assay for zebrafish Estrogen Receptor (ER1) (AID 2283816)
In short: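 After 24 h compound exposure, RNA from transfected HepG2 cells was reverse-transcribed and reporter transcripts resolved by capillary electrophoresis. The TRANS format reads exogenous zebrafish ER1-Gal4 chimera activity on GAL4-UAS elements; gain of signal against DMSO.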

[17] = target: chicken Estrogen Receptor (ERa), ESR1 (gene 396099) (UniProt P06212); test: ATG_chERa_XSP2: Attagene TRANS-FACTORIAL Multi-Species (XSP2) HepG2 Assay for chicken Estrogen Receptor (ERa) (AID 2283817);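 also: actives raise reporter signal above DMSO so AC50 reflects ER activation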
In short: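 Exogenous chicken ERa-Gal4 chimera activity was assessed in transfected human liver HepG2 cells after 24 h of treatment. Induced reporter mRNA was quantified fluorescently by capillary electrophoresis, with DMSO as baseline.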

[18] = tested on: zebrafish Estrogen Receptor (ER2a), gene 317734; test: ATG_zfER2a_XSP2: Attagene TRANS-FACTORIAL Multi-Species (XSP2) HepG2 Assay for zebrafish Estrogen Receptor (ER2a) (AID 2283818);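 also: hits raise reporter mRNA so AC50 reflects activation of zebrafish ER2a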
In short: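 Multiplexed trans-reporter readout: RT-PCR then capillary electrophoresis of reporter transcripts after 24 h compound treatment. Human HepG2 carries transfected zebrafish ER2a-Gal4 chimera; 3 nM 6-alpha-fluorotestosterone plus 1.5 nM norgestrel present. Induction scored against DMSO.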

[19] = STM_H9_NormalizedViability: Cytotoxicity Assessment at 120 hours in the Stemina devTOX quickPredict H9 human embryonic stem cell (hESC)-based Assay (AID 2283784)
In short: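 Viability endpoint: background-corrected CellTiter-Fluor RFU expressed relative to the 0.1% DMSO mean on each plate. Undifferentiated H9 cells were treated with daily re-dosing and media change, and loss of signal was fitted.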

Chain of Luciferin 4-monooxygenase (Photinus pyralis) (P08659 whole entry, looked up): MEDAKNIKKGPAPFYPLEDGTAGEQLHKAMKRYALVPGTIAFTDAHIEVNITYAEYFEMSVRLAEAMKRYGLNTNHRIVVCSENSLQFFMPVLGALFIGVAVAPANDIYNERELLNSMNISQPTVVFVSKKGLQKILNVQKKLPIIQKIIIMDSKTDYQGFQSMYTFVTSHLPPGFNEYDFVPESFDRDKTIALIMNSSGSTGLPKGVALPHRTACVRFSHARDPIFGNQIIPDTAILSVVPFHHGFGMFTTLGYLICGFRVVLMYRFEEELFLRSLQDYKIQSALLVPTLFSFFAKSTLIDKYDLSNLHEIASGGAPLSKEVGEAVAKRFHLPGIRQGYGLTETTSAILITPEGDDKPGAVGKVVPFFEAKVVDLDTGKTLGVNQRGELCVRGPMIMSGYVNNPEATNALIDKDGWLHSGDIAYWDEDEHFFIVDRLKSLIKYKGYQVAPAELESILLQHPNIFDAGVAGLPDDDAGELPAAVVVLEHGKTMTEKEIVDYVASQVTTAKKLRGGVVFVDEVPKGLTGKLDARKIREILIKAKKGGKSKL
Chain of AR (gene 367) (P10275 whole entry, looked up): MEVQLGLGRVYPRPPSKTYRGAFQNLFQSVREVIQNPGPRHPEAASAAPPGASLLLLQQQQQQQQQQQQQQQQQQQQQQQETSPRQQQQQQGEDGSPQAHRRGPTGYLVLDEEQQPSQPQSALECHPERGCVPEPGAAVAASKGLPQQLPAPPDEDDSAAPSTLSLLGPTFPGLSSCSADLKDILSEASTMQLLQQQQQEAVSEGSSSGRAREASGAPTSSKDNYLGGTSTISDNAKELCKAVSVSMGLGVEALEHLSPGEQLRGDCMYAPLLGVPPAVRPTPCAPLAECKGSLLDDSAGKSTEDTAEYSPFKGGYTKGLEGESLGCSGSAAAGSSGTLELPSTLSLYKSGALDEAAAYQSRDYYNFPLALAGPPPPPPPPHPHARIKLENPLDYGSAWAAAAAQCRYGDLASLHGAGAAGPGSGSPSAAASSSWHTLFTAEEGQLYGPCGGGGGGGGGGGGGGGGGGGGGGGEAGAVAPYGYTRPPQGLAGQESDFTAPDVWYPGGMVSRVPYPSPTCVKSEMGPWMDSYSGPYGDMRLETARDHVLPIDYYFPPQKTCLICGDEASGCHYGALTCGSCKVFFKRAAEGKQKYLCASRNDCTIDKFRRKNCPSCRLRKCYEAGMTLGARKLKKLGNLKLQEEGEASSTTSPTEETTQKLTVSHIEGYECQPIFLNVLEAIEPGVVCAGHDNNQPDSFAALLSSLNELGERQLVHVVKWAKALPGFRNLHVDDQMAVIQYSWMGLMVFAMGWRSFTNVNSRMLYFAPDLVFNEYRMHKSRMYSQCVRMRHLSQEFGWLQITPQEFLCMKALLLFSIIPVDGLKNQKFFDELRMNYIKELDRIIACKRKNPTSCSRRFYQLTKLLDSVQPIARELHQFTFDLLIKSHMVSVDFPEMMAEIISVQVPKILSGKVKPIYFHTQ
Chain of chicken Estrogen Receptor (ERa), ESR1 (gene 396099) (P06212 whole entry, looked up, the tested form may be a part): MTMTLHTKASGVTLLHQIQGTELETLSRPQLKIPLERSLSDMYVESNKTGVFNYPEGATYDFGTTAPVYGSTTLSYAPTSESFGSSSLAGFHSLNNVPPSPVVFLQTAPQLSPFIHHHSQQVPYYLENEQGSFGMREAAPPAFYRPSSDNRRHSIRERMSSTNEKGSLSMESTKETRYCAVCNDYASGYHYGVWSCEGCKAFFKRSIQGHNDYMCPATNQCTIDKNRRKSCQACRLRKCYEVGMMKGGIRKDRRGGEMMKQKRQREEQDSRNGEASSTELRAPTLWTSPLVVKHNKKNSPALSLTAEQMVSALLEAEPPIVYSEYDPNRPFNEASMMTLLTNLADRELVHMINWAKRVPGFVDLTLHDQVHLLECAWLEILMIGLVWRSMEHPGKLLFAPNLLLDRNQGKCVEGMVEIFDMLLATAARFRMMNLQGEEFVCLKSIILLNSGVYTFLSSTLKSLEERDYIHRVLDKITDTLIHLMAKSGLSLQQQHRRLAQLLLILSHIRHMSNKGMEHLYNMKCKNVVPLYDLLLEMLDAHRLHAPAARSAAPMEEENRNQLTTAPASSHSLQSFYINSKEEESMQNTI
Chain of Estrogen receptor beta (Homo sapiens) (Q92731 whole entry, looked up, the tested form may be a part): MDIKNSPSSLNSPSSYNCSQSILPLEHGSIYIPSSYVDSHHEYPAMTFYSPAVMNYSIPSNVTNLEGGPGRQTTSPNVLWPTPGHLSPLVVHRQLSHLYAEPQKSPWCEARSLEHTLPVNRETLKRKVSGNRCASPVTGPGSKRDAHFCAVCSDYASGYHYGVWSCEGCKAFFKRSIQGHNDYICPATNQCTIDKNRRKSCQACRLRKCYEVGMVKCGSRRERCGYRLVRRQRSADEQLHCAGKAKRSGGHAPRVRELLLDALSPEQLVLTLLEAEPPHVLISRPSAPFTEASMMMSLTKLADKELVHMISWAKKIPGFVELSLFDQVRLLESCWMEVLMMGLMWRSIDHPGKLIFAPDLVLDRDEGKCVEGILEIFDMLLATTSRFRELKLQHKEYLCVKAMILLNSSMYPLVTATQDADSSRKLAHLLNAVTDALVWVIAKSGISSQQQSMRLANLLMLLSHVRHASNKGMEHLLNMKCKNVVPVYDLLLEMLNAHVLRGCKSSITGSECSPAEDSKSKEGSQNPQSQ
Chain of zebrafish Estrogen Receptor (ER1), esr1 (gene 259252) (P57717 whole entry, looked up, the tested form may be a part): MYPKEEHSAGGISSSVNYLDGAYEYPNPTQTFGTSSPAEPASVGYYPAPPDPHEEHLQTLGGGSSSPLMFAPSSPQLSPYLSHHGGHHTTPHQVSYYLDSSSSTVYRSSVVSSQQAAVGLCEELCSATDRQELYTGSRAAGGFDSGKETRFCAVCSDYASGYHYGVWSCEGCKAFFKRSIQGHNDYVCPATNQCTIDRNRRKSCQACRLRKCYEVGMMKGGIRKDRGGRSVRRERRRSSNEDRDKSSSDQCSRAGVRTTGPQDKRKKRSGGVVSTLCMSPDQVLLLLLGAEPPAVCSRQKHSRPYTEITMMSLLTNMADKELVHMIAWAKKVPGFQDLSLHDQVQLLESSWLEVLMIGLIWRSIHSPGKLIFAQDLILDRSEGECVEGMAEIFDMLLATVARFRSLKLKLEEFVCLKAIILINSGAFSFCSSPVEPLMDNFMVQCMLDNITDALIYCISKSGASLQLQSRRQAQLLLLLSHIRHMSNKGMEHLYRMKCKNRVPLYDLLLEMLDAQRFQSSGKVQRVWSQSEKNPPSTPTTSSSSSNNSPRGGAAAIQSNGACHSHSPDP
Chain of GAL4 Transcription Factor (Internal Marker), GAL4 (gene 855828) (P04386 whole entry, looked up, the tested form may be a part): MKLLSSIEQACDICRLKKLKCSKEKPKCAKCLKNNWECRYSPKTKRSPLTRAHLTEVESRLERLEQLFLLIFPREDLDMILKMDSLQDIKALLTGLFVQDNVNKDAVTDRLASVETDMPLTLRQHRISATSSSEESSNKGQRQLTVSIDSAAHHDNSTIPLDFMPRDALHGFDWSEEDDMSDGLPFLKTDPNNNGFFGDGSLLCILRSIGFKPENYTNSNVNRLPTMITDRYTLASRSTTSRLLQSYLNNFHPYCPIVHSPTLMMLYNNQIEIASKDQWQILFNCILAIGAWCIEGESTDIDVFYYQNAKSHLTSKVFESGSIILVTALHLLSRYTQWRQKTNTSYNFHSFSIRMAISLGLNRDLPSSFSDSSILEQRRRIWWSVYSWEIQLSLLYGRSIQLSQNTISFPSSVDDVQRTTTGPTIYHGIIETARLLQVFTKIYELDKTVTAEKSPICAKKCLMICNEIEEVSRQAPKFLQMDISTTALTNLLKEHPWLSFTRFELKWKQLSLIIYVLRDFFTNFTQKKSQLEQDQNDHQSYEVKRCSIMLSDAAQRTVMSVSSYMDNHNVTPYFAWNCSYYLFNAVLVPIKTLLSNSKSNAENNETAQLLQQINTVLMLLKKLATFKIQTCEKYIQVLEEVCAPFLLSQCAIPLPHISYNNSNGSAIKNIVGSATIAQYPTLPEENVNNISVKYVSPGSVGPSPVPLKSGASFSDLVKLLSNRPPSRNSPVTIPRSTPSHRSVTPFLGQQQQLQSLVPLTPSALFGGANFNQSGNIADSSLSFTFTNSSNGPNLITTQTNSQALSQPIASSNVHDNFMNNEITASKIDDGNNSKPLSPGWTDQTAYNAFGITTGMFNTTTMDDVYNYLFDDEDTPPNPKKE

In the case of Oc1c(Cl)cc(Cl)cc1Cl, the AC50 [1] is reported as 19.1 µM (active).
With Nc1ccc(N)cc1 the AC50 [2] was 13.9 µM (active), the outcome [3] was “inactive” and the outcome [4] was “inactive”. For the same compound, the AC50 [5] was 49.8 µM (active).
In the case of O=S1(=O)OC(c2cc(Br)c(O)c(Br)c2)(c2cc(Br)c(O)c(Br)c2)c2ccccc21, the AC50 [2] is reported as 32.1 µM (active), the outcome [4] is reported as “inactive” and the outcome [5] is reported as “inactive”. The outcome (AR (gene 367)) was “inactive”.
In the case of O=C(CBr)c1ccc(O)cc1, the outcome [2] is reported as “inactive”, the outcome [4] is reported as “inactive” and the outcome [5] is reported as “inactive”.
In the case of Cc1cc(C)cc(C)c1, the outcome [1] is reported as “inactive”.
In the case of O=C(CCl)Nc1ccccc1, the outcome [2] is reported as “inactive”, the AC50 [3] is reported as 24.5 µM (active) and the AC50 [4] is reported as 12.7 µM (active). For the same compound, the AC50 [5] was 10.8 µM (active) and the outcome (AR (gene 367)) was “inactive”.
In the case of Nc1ncn[nH]1, the outcome [6] is reported as “inactive”, the outcome [7] is reported as “inactive” and the outcome [8] is reported as “inactive”. For the same compound, the outcome [9] was “inactive”, the outcome [2] was “inactive” and the outcome [3] was “inactive”. The outcome [5] was “inactive”.
With COc1ccccc1N the outcome [1] was “inactive”, the AC50 [10] was 33.2 µM (active) and the outcome [2] was “inactive”. The outcome [3] was “inactive”, the outcome [4] was “inactive” and the outcome [5] was “inactive”.
For O=C(N[C@H]1CN2CCC1CC2)c1ccc2c(c1)OCCO2, the outcome [1] was “inactive”, the outcome [4] was “inactive” and the outcome [5] was “inactive”. The outcome (AR (gene 367)) was “inactive”.
With Clc1cccc(Cl)c1Cl the AC50 [1] was 0.00446 µM (active), the outcome [3] was “inactive” and the outcome [4] was “inactive”.
With CCCCCCCCCCCCc1cccc(S(=O)(=O)O)c1 the outcome [1] was “inactive”, the outcome [2] was “inactive” and the AC50 [3] was 76.7 µM (active). For the same compound, the AC50 [4] was 75 µM (active) and the AC50 [5] was 83.1 µM (active).
With CCOP(=S)(OCC)O/N=C(\C#N)c1ccccc1 the AC50 [2] was 70 µM (active), the outcome [3] was “inactive” and the outcome [11] was “inactive”. The AC50 [12] was 7.97 µM (active) and 2.27 µM (active), the outcome [13] was “inactive” and the outcome [14] was “inactive”. The outcome [15] was “inactive”, the AC50 [16] was 6.85 µM (active) and the outcome [16] was “inactive”. For the same compound, the AC50 [17] was 6.64 µM (active) and 5.37 µM (active), the AC50 [18] was 4.38 µM (active) and the outcome [18] was “inactive”.
With CCCCCCCCCCCCOS(=O)(=O)O the outcome [2] was “inactive”, the AC50 [3] was 77.7 µM (active) and the AC50 [4] was 72.1 µM (active). For the same compound, the outcome [4] was “inactive” and the AC50 [5] was 71.3 µM (active).
For O=C1c2ccccc2C(=O)C1C(=O)C(c1ccccc1)c1ccc(Cl)cc1 (stereo not given), the outcome [2] was “inactive”, the AC50 [3] was 26.7 µM (active) and the AC50 [4] was 24.6 µM (active). The AC50 [5] was 33 µM (active) and the outcome (AR (gene 367)) was “inactive”.
In the case of OCCN(CCO)CCO, the outcome [1] is reported as “inactive”, the outcome [4] is reported as “inactive” and the outcome [19] is reported as “inactive”.
In the case of COC(=O)Nc1cccc(OC(=O)Nc2cccc(C)c2)c1, the AC50 [2] is reported as 9.99 µM (active) and the outcome [4] is reported as “inactive”.
With N#Cc1cccnc1 the outcome [1] was “inactive”, the outcome [3] was “inactive” and the outcome [4] was “inactive”. For the same compound, the outcome [5] was “inactive”.
For CN(N=O)C(N)=O, the outcome [2] was “inactive”.
